Source: PubChem BioAssay AID1159580 (chemical genetic matrix, 2015)
“And” between values parts separate entries of the source, which are not always exact repeats. Identical values can stand only once. The whole screen tested about 5,500 compounds, of which about 2,000 (36%) were called active. Inconclusive results (about 18%) are left out. Cut-off read from the data, not from the text of the source: active = normalized growth mostly below about 0.91 (no sharp cut-off); inconclusive = no clear call, values can overlap the other calls; inactive = mostly above about 0.92. Some of the results follow.

Assay: chemical genetic growth profiling, strain panel (AID 1159580);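 note: tested at 20 µM; growth read once vehicle control cultures reached saturation at 30 °C; 1 = growth at the plate median or of vehicle wells; lower values mean less growth of the strain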
Settings: S. cerevisiae deletion strains, growth OD

Measured: normalized growth

CN1CCOC(c2ccccc2)c2ccccc2C1 (configuration not stated)
inactive: locus YAL013W, strain DEP1, active compounds read low 1.01 | locus YAL021C, strain ccr4, active compounds read low 0.949 | locus YAL026C, strain drs2, active compounds read low 0.969 | locus YAL030W, strain snc1, active compounds read low 0.976 | locus YBL061C, strain skt5, active compounds read low 0.979 | locus YBR009C, strain hhf1, active compounds read low 0.984 | locus YBR021W, strain FUR4, active compounds read low 1.07 | locus YBR023C, strain chs3, active compounds read low 0.974 | locus YBR171W, strain sec66, active compounds read low 0.976 | locus YBR229C, strain ROT2, active compounds read low 1 | locus YBR231C, strain swc5, active compounds read low 0.977 | locus YBR279W, strain paf1, active compounds read low 0.975 | locus YCL011C, strain gbp2, active compounds read low 0.966 | locus YCL016C, strain dcc1, active compounds read low 1 | locus YCL029C, strain bik1, active compounds read low 1.04 | locus YCL061C, strain MRC1, active compounds read low 0.979 | locus YCL069W, strain vba3, active compounds read low 0.984 | locus YCR088W, strain abp1, active compounds read low 0.973 | locus YDL005C, strain med2, active compounds read low 0.979 | locus YDL035C, strain GPR1, active compounds read low 1 | locus YDL040C, strain nat1, active compounds read low 0.967 | locus YDL074C, strain BRE1, active compounds read low 1.05 | locus YDL101C, strain DUN1, active compounds read low 1.02 | locus YDL134C, strain PPH21, active compounds read low 1 | locus YDL185W, strain tfp1, active compounds read low 1.02 | locus YDL192W, strain arf1, active compounds read low 1.02 | locus YDR001C, strain nth1, active compounds read low 0.974 | locus YDR069C, strain doa4, active compounds read low 0.91 | locus YDR101C, strain arx1, active compounds read low 1.01 | locus YDR137W, strain rgp1, active compounds read low 0.988 | locus YDR150W, strain NUM1, active compounds read low 0.992 | locus YDR159W, strain sac3, active compounds read low 0.916 | locus YDR162C, strain NBP2, active compounds read low 1.01 | locus YDR195W, strain ref2 0.941 | locus YDR297W, strain sur2, active compounds read low 0.985 | locus YDR318W, strain mcm21, active compounds read low 1.03 | locus YDR334W, strain swr1, active compounds read low 0.917 | locus YDR335W, strain msn5, active compounds read low 0.995 | locus YDR388W, active compounds read low 1.02 | locus YDR392W, strain spt3, active compounds read low 0.987 | locus YDR502C, strain sam2, active compounds read low 1.01 | locus YEL003W, strain gim4, active compounds read low 0.989 | locus YEL037C, strain rad23, active compounds read low 0.985 | locus YEL061C, strain CIN8 (second series), active compounds read low 0.971 | locus YEL061C, strain CIN8, active compounds read low 1 | locus YER015W, strain faa2, active compounds read low 0.992 | locus YER016W, strain bim1, active compounds read low 0.975 | locus YER110C, active compounds read low 1.02 | locus YER111C, strain swi4, active compounds read low 0.971 | locus YER155C, strain BEM2 (second series), active compounds read low 1.01 | locus YER155C, strain BEM2, active compounds read low 1.01 | locus YER167W, strain BCK2, active compounds read low 1.01 | locus YFR010W, strain ubp6, active compounds read low 0.966 | locus YGL078C, strain dbp3, active compounds read low 1.02 | locus YGL086W, strain mad1, active compounds read low 0.998 | locus YGL167C, strain pmr1, active compounds read low 0.981 | locus YGL173C, strain kem1, active compounds read low 0.958 | locus YGL227W, strain vid30, active compounds read low 0.951 | locus YGL240W, strain doc1, active compounds read low 0.977 | locus YGL248W, strain PDE1, active compounds read low 1.01 | locus YGL253W, strain hxk2, active compounds read low 0.963 | locus YGR078C, strain PAC10, active compounds read low 1.02 | locus YGR135W, strain pre9, active compounds read low 1.02 | locus YGR229C, strain SMI1, active compounds read low 0.987 | locus YGR252W, strain gcn5, active compounds read low 0.997 | locus YHR013C, strain ard1, active compounds read low 0.992 | locus YHR027C, strain rpn1, active compounds read low 0.98 | locus YHR030C, strain SLT2, active compounds read low 1 and 0.998 | locus YHR079C, strain IRE1 (second series), active compounds read low 1.02 | locus YHR079C, strain IRE1, active compounds read low 0.985 | locus YHR094C, strain hxt1, active compounds read low 1.01 | locus YHR129C, strain ARP1, active compounds read low 1.01 | locus YHR142W, strain chs7, active compounds read low 0.963 | locus YHR200W, strain rpn10, active compounds read low 1.02 | locus YIL066C, strain RNR3, active compounds read low 1.01 | locus YIL073C, strain SPO22, active compounds read low 1.06 | locus YIL125W, strain kgd1, active compounds read low 1.01 | locus YIR030C, strain dcg1, active compounds read low 1.02 | locus YJL092W, strain hpr5, active compounds read low 0.986 | locus YJL095W, strain BCK1 (second series), active compounds read low 0.975 | locus YJL095W, strain BCK1, active compounds read low 1.02 and 0.995 | locus YJL115W, strain asf1, active compounds read low 0.949 | locus YJL129C, strain trk1, active compounds read low 0.968 | locus YJL134W, strain LCB3, active compounds read low 1 | locus YJL154C, strain vps35, active compounds read low 0.95 | locus YJL164C, strain tpk1, active compounds read low 0.984 | locus YJL166W, strain qcr8, active compounds read low 0.968 | locus YJL168C, strain set2, active compounds read low 1.02 | locus YJL187C, strain SWE1 (second series), active compounds read low 1.02 | locus YJL187C, strain SWE1, active compounds read low 0.985 | locus YJR043C, strain POL32, active compounds read low 1.03 | locus YJR066W, strain TOR1, active compounds read low 0.945
